This is part of a sample that, as a whole, favours compounds with a hit. Of some 83,000 tested, about 20% had one in any assay.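 Negative percent growth values reflect cell death: -40 means 40% of the cells present at the start died, and -100 means all died.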 Active and inactive are the calls of the source. How the source made its calls: active means growth percent below 10; inactive means the rest.
Experiments:
Assay in all cases: NCI-60 one-dose screen, 48 h (100 = growth as untreated, 0 = no growth, -100 = all killed)
Conditions in all cases: 10 µM unless noted
T-47D breast = tested on: T-47D breast
BT-549 breast = tested on: BT-549 breast
MDA-MB-435 melanoma = tested on: MDA-MB-435 melanoma
SW-620 colon = tested on: SW-620 colon
MCF7 breast = tested on: MCF7 breast
HCT-116 colon = tested on: HCT-116 colon
HCC-2998 colon = tested on: HCC-2998 colon
KM12 colon = tested on: KM12 colon

Measured: growth

COc1ccc(/C=N\NC(=O)c2cc(-c3ccc(Br)cc3)n(-c3ccc(S(N)(=O)=O)cc3)n2)cc1
inactive: T-47D breast 30.9% | BT-549 breast 76.1% | SW-620 colon 36.9% | MCF7 breast 18.3% | HCT-116 colon 28.4% | HCC-2998 colon 66% | KM12 colon 30.8%
active: MDA-MB-435 melanoma -43.8%

N#Cc1c(-c2cccc(Cl)c2)cc(-c2cccc(F)c2)[nH]c1=O
inactive: T-47D breast 84.5% | BT-549 breast 86.4% | MDA-MB-435 melanoma 90.4% | SW-620 colon 97% | MCF7 breast 89.2% | HCT-116 colon 88.5% | HCC-2998 colon 106% | KM12 colon 87.9%

COc1ccc(C2=NN(C(=O)c3cc(OC)c(OC)c(OC)c3)C(c3ccc(Cl)cc3)C2)cc1OC (centres undefined)
inactive: T-47D breast 24.6% | BT-549 breast 49.9% | SW-620 colon 30.1% | MCF7 breast 18.7% | HCT-116 colon 10.6% | KM12 colon 15.9%
active: MDA-MB-435 melanoma -43.3% | HCC-2998 colon -62.4%

Cc1c(O)cc(-c2cnc(N/N=C\c3ccc(Cl)cc3)s2)c(O)c1C
active: T-47D breast -11.2%
inactive: BT-549 breast 67.3% | MDA-MB-435 melanoma 97.5% | SW-620 colon 107% | MCF7 breast 71.1% | HCT-116 colon 94.6% | HCC-2998 colon 111% | KM12 colon 86.5%

CCCCC1CCCCN1C(=O)OCC (centres undefined)
inactive: T-47D breast 89.2% | BT-549 breast 73.9% | MDA-MB-435 melanoma 111% | SW-620 colon 106% | MCF7 breast 107% | HCT-116 colon 94% | HCC-2998 colon 101% | KM12 colon 123%

O=c1[nH]c2ccccc2n1C1CCN(CCOc2ccccc2)CC1
inactive: T-47D breast 87.5% | BT-549 breast 90.3% | MDA-MB-435 melanoma 97.7% | SW-620 colon 103% | MCF7 breast 81.3% | HCT-116 colon 84.7% | HCC-2998 colon 98.5% | KM12 colon 96.9%

COc1cccc(C(=O)NCCNc2cc(-c3cn(-c4ccccc4)nc3-c3cccc(OC)c3)ccn2)c1
inactive: T-47D breast 22.1% | BT-549 breast 40.8% | MDA-MB-435 melanoma 64.3% | SW-620 colon 71.1% | MCF7 breast 56.7% | HCT-116 colon 40.9% | HCC-2998 colon 63.9% | KM12 colon 41.5%

O=C(Nc1ccccc1Cl)Oc1ccc(-c2ccccc2)cc1
inactive: T-47D breast 106% | BT-549 breast 113% | MDA-MB-435 melanoma 101% | SW-620 colon 112% | MCF7 breast 110% | HCT-116 colon 110% | HCC-2998 colon 119% | KM12 colon 120%

Cc1ccc(NCCN(C)C)c2c(=O)c3ccccc3sc12
inactive: T-47D breast 22.3% | BT-549 breast 76.6% | MDA-MB-435 melanoma 13.2% | HCT-116 colon 10.2% | KM12 colon 23.3%
active: SW-620 colon 8.96% | MCF7 breast 0.259% | HCC-2998 colon -16.2%

CCOc1c(C#N)nnc2c(C#N)c(NC(=O)c3ccccc3)nn12
inactive: T-47D breast 98.8% | BT-549 breast 102% | MDA-MB-435 melanoma 102% | SW-620 colon 102% | MCF7 breast 93.4% | HCT-116 colon 100% | HCC-2998 colon 104% | KM12 colon 101%

Cn1cc(-c2csc(-c3cccc(F)c3)n2)c2cccnc21
active: T-47D breast -47.9% [100 µM] | BT-549 breast -36.9% [100 µM] | MDA-MB-435 melanoma -53.6% [100 µM] | SW-620 colon -49.8% [100 µM] | MCF7 breast -62% [100 µM] | HCT-116 colon -79.7% [100 µM] | HCC-2998 colon -84.6% [100 µM] | KM12 colon -70% [100 µM]

COc1ccc(-c2nc(SC(C)C)nc(NNC(N)=S)c2C#N)cc1
active: MDA-MB-435 melanoma -46.4%
inactive: T-47D breast 51.6% | BT-549 breast 77.2% | SW-620 colon 22.2% | MCF7 breast 30.7% | HCT-116 colon 75.1% | HCC-2998 colon 63.7% | KM12 colon 39.2%

N#Cc1c(-c2ccccn2)[nH]c(=S)[nH]c1=O
inactive: T-47D breast 94.4% | BT-549 breast 102% | MDA-MB-435 melanoma 99.8% | SW-620 colon 105% | MCF7 breast 95.1% | HCT-116 colon 94.8% | HCC-2998 colon 106% | KM12 colon 102%

Cc1cc(NCCCCNc2ccnc3cc(Cl)ccc23)nc(Nc2ccc(C(=O)N3CCCC3)cc2)n1
active: T-47D breast -31.2% | MDA-MB-435 melanoma -45% | SW-620 colon -11.8% | HCT-116 colon 2.57% | HCC-2998 colon 8.57%
inactive: BT-549 breast 93.2% | MCF7 breast 12.7% | KM12 colon 55.7%

CCCCn1c(=O)c2c(nc(NCCc3ccc(O)c(O)c3)n2CCC)n(CCCC)c1=O
inactive: T-47D breast 49.3% | BT-549 breast 102% | MDA-MB-435 melanoma 82.6% | SW-620 colon 89.1% | MCF7 breast 65% | HCT-116 colon 63.3% | HCC-2998 colon 78.8% | KM12 colon 61.3%

Cc1ccc(N(C(=O)CCc2c[nH]c3ccccc23)[C@H](C(=O)Nc2ccc(Cl)cc2)c2cccc([N+](=O)[O-])c2)cc1
inactive: T-47D breast 72.5% | BT-549 breast 69.7% | MDA-MB-435 melanoma 81.3% | SW-620 colon 69.1% | MCF7 breast 90.1% | HCT-116 colon 79.8% | HCC-2998 colon 87.8% | KM12 colon 60.6%

Cc1cccc(Cc2cnc(NC(=O)/C=C/c3ccco3)s2)c1
active: MDA-MB-435 melanoma -30.7% | HCC-2998 colon 6.44%
inactive: T-47D breast 37.2% | BT-549 breast 25.8% | SW-620 colon 24.9% | MCF7 breast 14.9% | HCT-116 colon 18.1% | KM12 colon 13.3%

COc1ccc2[nH]c(O)c(/C=c3/cc4c(c(-c5cc(OC)c(OC)c(OC)c5)n3)=Nc3ccccc3-4)c2c1
inactive: T-47D breast 78.7% | BT-549 breast 69.5% | MDA-MB-435 melanoma 29.6% | SW-620 colon 62.8% | MCF7 breast 23.4% | HCT-116 colon 36.8% | HCC-2998 colon 77.1% | KM12 colon 52.5%

O=[N+]([O-])c1ccc(-c2cc(-c3ccc(Nc4nc(Nc5ccc(Cl)cc5)nc(Nc5ccc(Cl)cc5)n4)cc3)no2)cc1
inactive: T-47D breast 97.2% | BT-549 breast 103% | MDA-MB-435 melanoma 103% | SW-620 colon 96.6% | MCF7 breast 83.1% | HCT-116 colon 83.7% | HCC-2998 colon 78.2% | KM12 colon 105%

Nc1nc(N)c2c(n1)NC(c1ccccc1)C1CCc3ccccc3C1=N2 (centres undefined)
inactive: T-47D breast 30.7% | BT-549 breast 39% | MDA-MB-435 melanoma 28.4% | SW-620 colon 58.9% | MCF7 breast 18.7% | HCT-116 colon 26.1% | HCC-2998 colon 65.4% | KM12 colon 39.1%

CC1(C)OC2C(CO[Si](C)(C)C(C)(C)C)OC(n3c(I)c(C#C[Si](C)(C)C)c(=O)[nH]c3=O)C2O1 (centres undefined)
active: SW-620 colon -43% | HCC-2998 colon -51%
inactive: T-47D breast 96.2% | BT-549 breast 118% | MDA-MB-435 melanoma 83% | MCF7 breast 106% | HCT-116 colon 71% | KM12 colon 107%

CC(=O)N1C(=S)NC(=O)C1Cn1c(-c2ccccc2)nc2ccccc21 (centres undefined)
inactive: T-47D breast 95.3% | BT-549 breast 109% | MDA-MB-435 melanoma 100% | SW-620 colon 103% | MCF7 breast 88.7% | HCT-116 colon 90.2% | HCC-2998 colon 110% | KM12 colon 100%

COc1ccc(-c2nc3ccc4[nH]ncc4c3c3c2CCCC3)cc1B(O)O
inactive: T-47D breast 46.9% | BT-549 breast 41.4% | MDA-MB-435 melanoma 32.4% | SW-620 colon 33.4% | MCF7 breast 60.1% | HCT-116 colon 27% | HCC-2998 colon 69.8% | KM12 colon 42.7%

O=c1c2cc(F)ccc2sc2c(NCCCN3CCCC3)nc3ccccc3c12
inactive: T-47D breast 64.6% | BT-549 breast 70.6% | MDA-MB-435 melanoma 20.6% | SW-620 colon 20.4% | HCT-116 colon 24.2% | HCC-2998 colon 22.1% | KM12 colon 27.7%
active: MCF7 breast -24.8%

O=c1[nH][n+](-c2ccc(Cl)cc2)no1
inactive: T-47D breast 26.9% | BT-549 breast 91.8% | MDA-MB-435 melanoma 30.8% | SW-620 colon 40.8% | MCF7 breast 58.4% | HCT-116 colon 84.5% | HCC-2998 colon 32.4% | KM12 colon 31.3%

COc1nc2c(c(=O)n1C)CN(c1ccccc1)C(=O)CN2C
inactive: T-47D breast 26.8% [100 µM] | BT-549 breast 24.7% [100 µM] | MDA-MB-435 melanoma 66.2% [100 µM] | SW-620 colon 69.3% [100 µM] | MCF7 breast 24.2% [100 µM] | HCT-116 colon 49.1% [100 µM] | HCC-2998 colon 90.4% [100 µM] | KM12 colon 39.1% [100 µM]

CC(C)CCC[C@@H](C)[C@H]1CC[C@H]2[C@@H](Nc3ccc(O)cc3)CCC[C@]12C
inactive: BT-549 breast 113% | MDA-MB-435 melanoma 100% | SW-620 colon 114% | MCF7 breast 56.1% | HCT-116 colon 84.8% | HCC-2998 colon 122% | KM12 colon 87.9%
active: T-47D breast -15.8%

COc1cc(C(=O)c2cc(C)c3[nH]c4ccc(Cl)cc4c3c2C)cc(OC)c1OC
inactive: T-47D breast 70.4% | BT-549 breast 14.4% | SW-620 colon 25.7% | MCF7 breast 13.9% | HCC-2998 colon 14.2%
active: MDA-MB-435 melanoma -21.7% | HCT-116 colon 3.67% | KM12 colon -5.01%
